Experimental data reported in PubChem BioAssay (NCATS).
Results filed as inconclusive are left out. A call without a number means that no potency is given here. Unmarked numbers belong to inactive results. Activity calls are given as the source filed them. Calls come from the whole dose curve; as a rule, active = well fitted curve in the direction sought with a large enough effect; inconclusive = small, poorly fitted or top-dose-only effect, or another doubt; inactive = no such curve, though single readings can be large; an effect the other way counts as inactive or inconclusive.

Legend:
[1] = target: Rap guanine nucleotide exchange factor 3 (Homo sapiens) (UniProt O95398); assay: Confirmatory qHTS for antagonist of cAMP-regulated guanine nucleotide exchange factor 3 (EPAC1) (AID 1645880); note: nearly all actives have a fitted effect of over 55% in size; note: potency is the fitted concentration of half-maximal effect
Sequence of Rap guanine nucleotide exchange factor 3 (Homo sapiens) (O95398 whole entry, looked up): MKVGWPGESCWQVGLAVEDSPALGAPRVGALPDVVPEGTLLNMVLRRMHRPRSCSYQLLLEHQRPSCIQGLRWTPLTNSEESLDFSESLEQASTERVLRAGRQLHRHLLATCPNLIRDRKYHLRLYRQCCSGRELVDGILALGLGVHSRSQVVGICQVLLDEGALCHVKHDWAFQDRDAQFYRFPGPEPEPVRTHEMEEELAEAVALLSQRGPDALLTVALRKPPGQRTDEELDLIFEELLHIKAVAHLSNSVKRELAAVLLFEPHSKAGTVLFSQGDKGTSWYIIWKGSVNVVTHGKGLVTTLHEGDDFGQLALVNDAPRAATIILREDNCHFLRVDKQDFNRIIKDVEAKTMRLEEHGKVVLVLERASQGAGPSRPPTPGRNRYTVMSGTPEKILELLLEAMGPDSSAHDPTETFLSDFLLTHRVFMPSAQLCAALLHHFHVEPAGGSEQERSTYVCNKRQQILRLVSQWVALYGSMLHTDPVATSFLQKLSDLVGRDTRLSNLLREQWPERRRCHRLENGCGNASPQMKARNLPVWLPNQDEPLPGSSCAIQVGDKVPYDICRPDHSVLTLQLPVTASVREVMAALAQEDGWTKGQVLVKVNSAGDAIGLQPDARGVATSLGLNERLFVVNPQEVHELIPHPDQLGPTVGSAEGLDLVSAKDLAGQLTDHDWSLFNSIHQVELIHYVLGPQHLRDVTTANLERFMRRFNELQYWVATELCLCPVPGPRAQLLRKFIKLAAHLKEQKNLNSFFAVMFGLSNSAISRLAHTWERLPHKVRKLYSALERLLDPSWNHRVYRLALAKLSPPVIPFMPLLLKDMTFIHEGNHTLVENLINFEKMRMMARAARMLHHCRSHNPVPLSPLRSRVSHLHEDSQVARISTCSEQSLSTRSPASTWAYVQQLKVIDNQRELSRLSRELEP
In short: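 Released BODIPY-GDP fluoresces less than Rap1-bound BODIPY-GDP; the signal is followed at 480/540 nm at 5-min intervals over 30 min, after 5 min at room temperature. Reactions contain 100 nM EPAC1, 250 nM RAP1B-BODIPY-GDP and 50 uM GDP; results are normalized to ATA and DMSO.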

[2] = target: Rap guanine nucleotide exchange factor 3 (Homo sapiens) (UniProt O95398); assay: Confirmatory qHTS for agonist of cAMP-regulated guanine nucleotide exchange factor 3 (EPAC1) (AID 1645881); note: nearly all actives have a fitted effect of over 75% in size; note: potency is the fitted concentration of half-maximal effect;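 for activation: EPAC1 catalysed release of BODIPY-GDP from Rap1B seen as fluorescence loss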
[3] = target: Rap guanine nucleotide exchange factor 4 (Homo sapiens) (UniProt Q8WZA2); assay: Confirmatory qHTS for agonist of cAMP-regulated guanine nucleotide exchange factor 4 (EPAC2) (AID 1645884);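 note: nucleotide exchange releases bodipy-GDP from Rap1 and this lowers its fluorescence; nearly all actives have a fitted effect of over 65% in size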; note: potency is the fitted concentration of half-maximal effect
Sequence of Rap guanine nucleotide exchange factor 4 (Homo sapiens) (Q8WZA2 whole entry, looked up): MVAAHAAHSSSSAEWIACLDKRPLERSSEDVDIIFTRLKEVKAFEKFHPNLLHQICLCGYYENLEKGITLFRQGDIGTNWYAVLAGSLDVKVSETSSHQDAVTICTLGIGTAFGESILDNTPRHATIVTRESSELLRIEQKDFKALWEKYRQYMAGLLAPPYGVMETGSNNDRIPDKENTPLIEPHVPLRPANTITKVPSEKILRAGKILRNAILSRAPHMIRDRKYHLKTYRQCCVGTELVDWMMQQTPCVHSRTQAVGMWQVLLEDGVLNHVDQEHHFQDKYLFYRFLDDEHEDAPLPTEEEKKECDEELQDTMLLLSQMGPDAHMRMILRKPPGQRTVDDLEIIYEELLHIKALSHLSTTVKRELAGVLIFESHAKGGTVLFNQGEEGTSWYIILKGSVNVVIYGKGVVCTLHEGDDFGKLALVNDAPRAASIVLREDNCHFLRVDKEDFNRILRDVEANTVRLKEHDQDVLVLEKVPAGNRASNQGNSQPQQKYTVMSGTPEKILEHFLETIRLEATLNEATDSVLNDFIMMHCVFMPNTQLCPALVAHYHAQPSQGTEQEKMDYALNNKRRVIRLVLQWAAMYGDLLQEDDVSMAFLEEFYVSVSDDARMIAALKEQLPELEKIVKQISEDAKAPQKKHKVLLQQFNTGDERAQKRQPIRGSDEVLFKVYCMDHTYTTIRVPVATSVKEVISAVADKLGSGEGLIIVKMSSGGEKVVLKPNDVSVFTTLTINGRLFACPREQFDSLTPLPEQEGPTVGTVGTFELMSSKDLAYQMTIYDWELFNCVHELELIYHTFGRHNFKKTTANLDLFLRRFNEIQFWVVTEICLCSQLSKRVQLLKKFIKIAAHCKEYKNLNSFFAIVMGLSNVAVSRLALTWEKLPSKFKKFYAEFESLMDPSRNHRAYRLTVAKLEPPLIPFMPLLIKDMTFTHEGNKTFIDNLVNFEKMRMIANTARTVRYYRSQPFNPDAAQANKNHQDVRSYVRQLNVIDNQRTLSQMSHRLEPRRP

[4] = target: Rap guanine nucleotide exchange factor 4 (Homo sapiens) (UniProt Q8WZA2); assay: Confirmatory qHTS for antagonist of cAMP-regulated guanine nucleotide exchange factor 4 (EPAC2) (AID 1645885); note: nearly all actives have a fitted effect of over 25% in size; note: potency is the fitted concentration of half-maximal effect
[5] = target: Rap guanine nucleotide exchange factor 3 (Homo sapiens) (UniProt O95398); assay: Counterscreen qHTS for antagonist of cAMP-regulated guanine nucleotide exchange factor 3 (EPAC1) (AID 1645888)
In short: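 Rap1B-BODIPY-GDP 250 nM + GDP 50 uM; cpds 7-pt, final 9.74 nM–152 uM (activator mode) or from 7.32 nM upwards (inhibitor mode); RT; FI 480/540 nm at 5 and 30 min, then ± cAMP, reread.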

| Structure (SMILES) | Potency [1] | Potency [2] | activation [3] | Potency [4] | activity change, negative = inhibition [5] | Potency [3] | Potency [5] | outcome [4] |
| --- | --- | --- | --- | --- | --- | --- | --- | --- |
| O=C1OC(c2ccccc2)/C(=C(/O)c2ccccc2)C1=O (stereo not given) | inactive | inactive | 9.85% [at 17.1 µM, percent relative to cAMP agonist control] | inactive | -5.63% [at 30.8 µM] |  |  |  |
| CCC1CCCCN1CCCNC(=O)c1csc2c1CCCCC2 (stereo not given) | inactive | inactive |  | inactive |  | inactive | inactive |  |
| Cc1ccc(C(=O)c2coc3ccc(O)c(Cl)c23)cc1 | inactive | inactive |  | 84.9 µM (active) |  | inactive | inactive |  |
| CC1Cc2cc(/C=C3/SC(=S)NC3=O)ccc2O1 (stereo not given) | 30.1 µM (active) | inactive |  | inactive |  | inactive | inactive |  |
| CCCC(=O)O[C@@H]1C[C@@H](C)N(C(=O)c2ccccc2)c2ccc(C)cc21 | inactive | inactive |  | inactive |  | inactive | inactive |  |
| CN1CCN(C2=C(Cl)C(=O)c3ccccc3C2=O)CC1 | 25.1 µM (active) | inactive | 11% [at 17.1 µM, percent relative to cAMP agonist control] | inactive | 17.9% [at 30.8 µM] |  |  |  |
| O=C(c1ccc([N+](=O)[O-])o1)N1CCN(c2nc3c(Cl)cccc3s2)CC1 | inactive | inactive |  | inactive |  | inactive | inactive |  |
| CCOC(=O)c1cccc(NC(=O)N2CCC(CN3CCCCCC3)CC2)c1 | inactive | inactive |  |  |  | inactive | inactive | inactive [at 12.7 µM] |
| CCc1nc2ccc(C(=O)N(C)Cc3ccccc3)cn2c1N(CC)Cc1cccc(Br)c1 | inactive | inactive | 3.66% [at 17.1 µM, percent relative to cAMP agonist control] | inactive | -21% [at 30.8 µM] |  |  |  |
| CC1CC(C)CN(C(=O)COC(=O)CNC(=O)C23CC4CC(CC(C4)C2)C3)C1 (stereo not given) | inactive | inactive |  | inactive |  | inactive | inactive |  |
| CC1(C)CC(=O)C=C(c2ccc(F)cc2OCc2ccccc2)C1 | inactive | inactive |  | inactive |  | inactive | inactive |  |
| O=C(O)c1ccc(C=C(c2nc3ccccc3s2)c2nc3ccccc3s2)cc1 | 42.6 µM (active) | inactive |  | inactive |  | inactive | inactive |  |
| O=C1/C(=C/C=C/c2ccco2)SC(=S)N1NS(=O)(=O)c1ccccc1 | 5.62 µM (active) | inactive | 11.3% [at 17.1 µM, percent relative to cAMP agonist control] | inactive | 17.5% [at 30.8 µM] |  |  |  |
| COc1ccc(N/C=C2\CCc3ccccc3C2=O)cc1 | inactive | 89.1 µM (active) |  | inactive |  | 100 µM (active) | inactive |  |
| CN(C)c1nc(Oc2ccc(=O)[nH]n2)nc(N2CCOCC2)n1 | inactive | inactive |  | inactive |  | inactive | inactive |  |
| COc1ccc(N2CCN(S(=O)(=O)c3cc4c(cc3C)NC(=O)CO4)CC2)cc1 | inactive | inactive |  | inactive |  | inactive | inactive |  |
| O=C1S/C(=C\c2ccc(N3CCOCC3)o2)C(=O)N1c1ccccc1 | inactive | inactive |  | inactive |  | inactive | inactive |  |
| COC(=O)c1ccccc1NC1=C/C(=N\S(=O)(=O)c2ccc(C(=O)O)cc2)c2ccccc2C1=O | 22.4 µM (active) | inactive | 7.9% [at 17.1 µM, percent relative to cAMP agonist control] | inactive | 14.1% [at 30.8 µM] |  |  |  |
| Cc1cccc(Nc2c([N+](=O)[O-])c(=O)oc3ccccc23)c1 | inactive | inactive |  | inactive |  | inactive | inactive |  |
| O=C(CCSc1nc2ccccc2o1)N1CCOCC1 | inactive | inactive | 0.888% [at 17.1 µM, percent relative to cAMP agonist control] | inactive | -23.1% [at 30.8 µM] |  |  |  |
| Cc1cc(=O)n(Cc2cccc(Cl)c2)c2c1c(C)nn2C | inactive | inactive |  | inactive |  | inactive | inactive |  |
| O=c1[nH]c(Nc2ccccc2)cc2ccccc12 | 37.9 µM (active) | inactive |  | inactive |  | inactive | inactive |  |
| O=C1/C(=C/c2ccc(F)cc2)SC(=S)N1NS(=O)(=O)c1ccccc1 | 16.9 µM (active) | inactive |  | inactive |  | inactive | inactive |  |
| Cc1c(Cl)cccc1NC(=O)CN(CCc1ccccc1)S(=O)(=O)c1ccccc1 | inactive | inactive |  | inactive |  | inactive | inactive |  |
| CCN(CC)S(=O)(=O)c1c(Br)cc(C)cc1Br | inactive | inactive | 0.523% [at 17.1 µM, percent relative to cAMP agonist control] | 3.79 µM (active) | -9.59% [at 30.8 µM] |  |  |  |

| Structure (SMILES) | Potency [1] | Potency [2] | activation [3] | Potency [4] | activity change, negative = inhibition [5] | Potency [3] | Potency [5] | outcome [4] |
| --- | --- | --- | --- | --- | --- | --- | --- | --- |
| CC1(C(=O)NS(=O)(=O)c2cccs2)CCN1C(=O)C1(c2ccc(Cl)cc2)CCC1 (stereo not given) | 15.8 µM (active) | inactive | 1.54% [at 17.1 µM, percent relative to cAMP agonist control] | inactive | -14.6% [at 30.8 µM] |  |  |  |
| COc1cc(NC(=S)NCCC(c2ccccc2)c2ccccc2)cc(OC)c1 | inactive | inactive | 6.66% [at 17.1 µM, percent relative to cAMP agonist control] | inactive | 11% [at 30.8 µM] |  |  |  |
| CCCC(C(=O)Nc1ccc(C)c(S(=O)(=O)N2CCOCC2)c1)c1ccccc1 (stereo not given) | inactive | inactive | 4.3% [at 17.1 µM, percent relative to cAMP agonist control] | inactive | -29.6% [at 30.8 µM] |  |  |  |
| O=C1CNC(=O)c2c(nc3n2CCC3)N1 | inactive | inactive |  | inactive |  | inactive | inactive |  |
| Oc1ccc(C2=Nn3c(nnc3-c3ccco3)SC2)cc1O | 16.9 µM (active) | inactive |  | inactive |  | inactive | inactive |  |
| CCOC(=O)c1ccc(N2C(=O)c3n[nH]c(-c4ccco4)c3C2c2ccccc2OC)cc1 (stereo not given) | 75.7 µM (active) | inactive |  | inactive |  | inactive | inactive |  |
| Cc1sc(NC(=O)C2=COCCO2)nc1-c1ccc(Cl)cc1 | inactive | inactive |  | inactive |  | inactive | inactive |  |
| CC(C)CN(C(=O)CC1OC(=O)c2ccccc21)c1c(N)n(Cc2ccccc2)c(=O)[nH]c1=O (stereo not given) | inactive | inactive |  | inactive |  | inactive | inactive |  |
| O=C(COC(=O)CNC(=O)c1ccc(Cl)cc1Cl)NCc1ccco1 | inactive | inactive | 5.36% [at 17.1 µM, percent relative to cAMP agonist control] | inactive | 9.24% [at 30.8 µM] |  |  |  |
| COC(=O)c1ccc(/C=C2\CCn3c2nc2cc(C(=O)O)ccc2c3=O)cc1 | inactive | inactive |  | inactive |  | inactive | inactive |  |
| CN(c1ncnc2onc(-c3cccc(Cl)c3)c12)C1CCCCC1 | inactive | inactive |  |  |  | inactive | inactive | inactive [at 12.7 µM] |
| COc1cccc(CNC(=O)CCCn2nc(C)c3c(C)n(-c4ccc(C)cc4)nc3c2=O)c1OC | inactive | inactive |  | inactive |  | inactive | inactive |  |
| O=C(O)c1ccc(S(=O)(=O)/N=C2\C=C(Nc3ccccc3F)C(=O)c3ccccc32)cc1 | 30.1 µM (active) | inactive |  | inactive |  | inactive | inactive |  |
| CN1N=C(C(C)(C)C)CC1=O | inactive | inactive |  | inactive |  | inactive | inactive |  |
| N#C/C(=C\c1ccc(O)c(O)c1)C(=O)Nc1cccc2ncccc12 | 7.57 µM (active) | inactive |  | inactive |  | inactive | inactive |  |
| CC(C)c1nc(SCC(=O)N2CCCc3ccccc32)c2c(=O)n(C)c(=O)n(C)c2n1 | inactive | inactive |  | inactive |  | inactive | inactive |  |
| CC(=NNC(=O)c1ccccc1N)c1ccccc1O | 2.51 µM (active) | inactive | 0.484% [at 17.1 µM, percent relative to cAMP agonist control] | inactive | -1.34% [at 30.8 µM] |  |  |  |
| O=C(CCc1ccc(O)c(O)c1)N/N=C/c1cc2c(cc1[N+](=O)[O-])OCO2 | 23.9 µM (active) | inactive |  | inactive |  | inactive | inactive |  |
| NS(=O)(=O)c1cc(C(=O)NC2CCSc3ccccc32)ccc1Cl (stereo not given) | 13.5 µM (active) | inactive |  | 30.1 µM (active) |  | inactive | inactive |  |
| COc1ccccc1C(=O)Nc1ccccc1C(=O)OCc1cc(=O)n2c(C)csc2n1 | inactive | inactive |  | inactive |  | inactive | inactive |  |
| O=C(Nc1ccccc1)c1ccccc1Br | inactive | inactive |  | inactive |  | inactive | inactive |  |
| CN(Cc1ccccc1)c1ncnc2onc(-c3ccc(F)cc3)c12 | inactive | inactive |  | inactive |  | inactive | inactive |  |
| COC(=O)c1cc2sccc2n1Cc1c(C)cc(C)cc1C | inactive | inactive |  | inactive |  | inactive | inactive |  |
| COCCn1cnnc1SCC(=O)Nc1sc2c(c1C#N)CCC2 | inactive | inactive | 9.93% [at 17.1 µM, percent relative to cAMP agonist control] | inactive | 9.73% [at 30.8 µM] |  |  |  |
| CC1Oc2ccc(C#N)cc2N(Cc2ccccc2OC(F)(F)F)C1=O (stereo not given) | inactive | inactive | 4.28% [at 17.1 µM, percent relative to cAMP agonist control] | inactive | -10.7% [at 30.8 µM] |  |  |  |
